Experimental data reported in PubChem BioAssay AID2284172 (EPA ToxCast).
Activity calls are given as the source filed them. Rule for the calls: active = hit-call score of the fitted dose curve at least 0.9, where 1 is the maximum; inactive = score below 0.9.

Molecular target: Voltage-dependent L-type calcium channel subunit alpha-1C (Rattus norvegicus) (UniProt P22002)
Experiment: ERF_FR_IC_rCACNA1C_Dihydropyridine: Eurofins (ERF) Calcium Ion Channel Binding (Dihydropyridine Site) LeadHunter Assay for rat Cav1.2 (L-type), conducted at France lab site
Procedure: ERF_FR_IC_rCACNA1C_Dihydropyridine is a biochemical, single-readout assay that uses extracted gene-proteins in a cell-free assay. Measurements were taken 1.5 hour after chemical dosing in a 96-well plate. See Cav1.2 (L-type) Rat Calcium Ion Channel Binding (Dihydropyridine Site) Assay, Cerep.ERF_FR_IC_rCACNA1C_Dihydropyridine is an assay component calculated from the ERF_FR_IC_rCACNA1C_Dihydropyridine assay. It is designed to measure radioligand binding using a type of binding reporter as detected by scintillation counting with radiometry technology.Data from the assay component ERF_FR_IC_rCACNA1C_Dihydropyridine was analyzed at the assay endpoint, ERF_FR_IC_rCACNA1C_Dihydropyridine, in the positive analysis fitting direction relative to DMSO as the negative control and baseline of activity. Using a type of binding reporter, loss-of-signal activity can be used to understand changes in binding as they relate to gene CACNA1C. To generalize the intended target to other relatable targets, this assay endpoint is annotated to the ion channel intended target family, where the subfamily is voltage gated (Calcium).
Rat brain cells are incubated for 90 minutes at room temprature with [3H]nitrendipine (0.25 nM) ligand and Nitrendipine as control inhibitor. Test Sample Requirements: Minimum for 1) Screen: 60 ul of 10 mM stock -OR- 1 mg (pre-weighed) for 10 uM final testing. […]

Chain of Voltage-dependent L-type calcium channel subunit alpha-1C (Rattus norvegicus) (P22002 whole entry, looked up): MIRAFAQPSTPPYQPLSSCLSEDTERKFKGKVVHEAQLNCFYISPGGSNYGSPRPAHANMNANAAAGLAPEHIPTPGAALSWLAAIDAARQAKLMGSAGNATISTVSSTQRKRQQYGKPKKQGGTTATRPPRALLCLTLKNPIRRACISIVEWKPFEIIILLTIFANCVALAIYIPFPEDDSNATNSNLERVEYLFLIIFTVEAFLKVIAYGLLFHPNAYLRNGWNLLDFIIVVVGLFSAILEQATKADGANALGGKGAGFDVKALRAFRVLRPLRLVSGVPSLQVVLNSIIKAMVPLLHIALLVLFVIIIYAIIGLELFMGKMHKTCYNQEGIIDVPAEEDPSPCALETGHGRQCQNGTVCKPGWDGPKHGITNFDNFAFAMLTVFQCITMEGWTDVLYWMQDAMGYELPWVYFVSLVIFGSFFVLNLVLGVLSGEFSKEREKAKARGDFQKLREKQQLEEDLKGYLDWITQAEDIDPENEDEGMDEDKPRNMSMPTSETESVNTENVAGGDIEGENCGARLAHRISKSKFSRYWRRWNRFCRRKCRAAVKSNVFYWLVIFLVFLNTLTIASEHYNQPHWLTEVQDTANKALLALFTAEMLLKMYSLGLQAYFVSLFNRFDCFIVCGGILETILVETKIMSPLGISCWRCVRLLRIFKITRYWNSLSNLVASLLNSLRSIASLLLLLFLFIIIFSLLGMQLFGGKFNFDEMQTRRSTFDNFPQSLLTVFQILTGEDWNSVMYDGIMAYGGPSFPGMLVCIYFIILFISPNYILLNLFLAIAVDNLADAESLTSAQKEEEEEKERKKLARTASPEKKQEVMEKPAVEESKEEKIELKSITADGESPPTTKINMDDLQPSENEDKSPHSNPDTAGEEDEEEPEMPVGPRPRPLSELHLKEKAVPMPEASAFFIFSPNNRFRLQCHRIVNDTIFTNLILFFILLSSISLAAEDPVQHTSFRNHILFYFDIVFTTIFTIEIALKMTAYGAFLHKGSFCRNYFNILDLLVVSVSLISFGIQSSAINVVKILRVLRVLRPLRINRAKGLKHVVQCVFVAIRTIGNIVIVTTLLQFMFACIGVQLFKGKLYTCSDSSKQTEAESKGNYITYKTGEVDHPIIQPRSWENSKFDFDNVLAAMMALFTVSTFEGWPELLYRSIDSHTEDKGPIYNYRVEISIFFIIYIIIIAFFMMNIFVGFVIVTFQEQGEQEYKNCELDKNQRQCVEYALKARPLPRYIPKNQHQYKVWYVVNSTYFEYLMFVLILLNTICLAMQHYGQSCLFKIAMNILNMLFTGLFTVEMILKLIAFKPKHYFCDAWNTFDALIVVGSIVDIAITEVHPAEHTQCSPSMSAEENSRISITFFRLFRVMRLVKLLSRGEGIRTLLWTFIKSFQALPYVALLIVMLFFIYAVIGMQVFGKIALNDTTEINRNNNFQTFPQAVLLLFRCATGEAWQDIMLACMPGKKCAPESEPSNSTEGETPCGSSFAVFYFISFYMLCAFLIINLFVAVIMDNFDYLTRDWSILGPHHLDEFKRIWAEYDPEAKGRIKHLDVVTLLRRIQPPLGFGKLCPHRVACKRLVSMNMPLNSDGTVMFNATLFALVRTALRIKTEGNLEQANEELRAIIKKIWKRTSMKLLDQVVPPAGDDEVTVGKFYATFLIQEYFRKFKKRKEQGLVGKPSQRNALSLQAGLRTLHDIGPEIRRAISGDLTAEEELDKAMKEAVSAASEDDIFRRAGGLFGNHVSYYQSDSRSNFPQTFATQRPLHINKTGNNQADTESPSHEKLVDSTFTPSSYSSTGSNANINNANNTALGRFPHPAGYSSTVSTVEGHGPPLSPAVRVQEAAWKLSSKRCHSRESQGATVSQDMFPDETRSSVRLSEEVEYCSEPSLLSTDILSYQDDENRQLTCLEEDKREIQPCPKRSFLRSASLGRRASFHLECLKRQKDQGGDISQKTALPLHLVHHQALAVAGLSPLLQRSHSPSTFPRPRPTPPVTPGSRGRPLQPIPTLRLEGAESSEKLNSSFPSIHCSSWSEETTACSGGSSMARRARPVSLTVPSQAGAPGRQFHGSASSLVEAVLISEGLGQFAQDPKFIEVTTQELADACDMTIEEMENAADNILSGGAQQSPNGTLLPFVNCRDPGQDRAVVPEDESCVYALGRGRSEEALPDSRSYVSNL

In the case of `COc1cc(CCC(=O)CC(=O)CCc2ccc(O)c(OC)c2)ccc1O`, the AC50 is reported as 3.16 µM (active).
